# Reference: PubChem BioAssay (NCATS)
# Inconclusive results are not listed. A number with no mark means an inactive call. The source made the active and inactive calls. Calls follow the shape of the full dose curve.
# Molecular target: Nucleoprotein (Lymphocytic choriomeningitis virus (strain Armstrong)) (UniProt P09992)
# Assay: qHTS for Inhibitors of the Functional Ribonucleoprotein Complex (vRNP) of Lymphocytic Choriomeningitis Arenaviruses (LCMV): LCMV Primary Screen - GLuc reporter signal (AID 1347086); also: nearly all actives have a fitted effect of over 70% in size
# Details: LCMV minigenome vRNP cell assay, Gaussia luciferase reporter; series mostly up to 57.5 µM; activity change, negative = inhibition: at the top concentration
# % is scaled to controls: 0 for no effect and ±100 for the full control effect.
# Chain of Nucleoprotein (Lymphocytic choriomeningitis virus (strain Armstrong)) (P09992 whole entry, looked up): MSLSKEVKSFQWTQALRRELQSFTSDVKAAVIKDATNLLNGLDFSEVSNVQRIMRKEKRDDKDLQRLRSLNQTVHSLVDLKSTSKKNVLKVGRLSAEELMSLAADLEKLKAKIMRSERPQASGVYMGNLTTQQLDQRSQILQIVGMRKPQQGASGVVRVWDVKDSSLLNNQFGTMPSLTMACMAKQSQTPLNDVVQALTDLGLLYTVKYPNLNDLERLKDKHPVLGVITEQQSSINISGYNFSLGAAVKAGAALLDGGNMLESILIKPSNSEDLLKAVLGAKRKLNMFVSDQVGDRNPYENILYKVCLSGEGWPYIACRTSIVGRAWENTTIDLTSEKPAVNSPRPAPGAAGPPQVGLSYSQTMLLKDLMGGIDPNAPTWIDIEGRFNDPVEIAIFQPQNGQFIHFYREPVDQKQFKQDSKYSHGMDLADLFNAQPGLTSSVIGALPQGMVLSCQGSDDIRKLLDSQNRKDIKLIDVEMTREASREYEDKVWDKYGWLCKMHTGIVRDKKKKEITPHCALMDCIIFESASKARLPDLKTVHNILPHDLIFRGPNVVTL
Structure (SMILES),"activity change, negative = inhibition",Potency
Cn1c(=O)c2c(ncn2CCO)n(C)c1=O,1.07%,–
COC(=O)CCCCC(CCSS/C(CCO)=C(\C)N(C=O)Cc1cnc(C)nc1N)SC(C)=O (centres undefined),-2.7%,–
CCCCCCCCCCCCCCCCCCO,4.96%,–
CCOC(=O)Oc1ccc(CCNC(=O)[C@H](CCSC)NC(C)=O)cc1OC(=O)OCC,3.18%,–
CCn1cc(C(=O)O)c(=O)c2cc(F)c(N3CCNC(C)C3)c(F)c21 (centres undefined),–,inactive
CCOCCn1c(C2CCN(CCc3ccc(C(C)(C)C(=O)O)cc3)CC2)nc2ccccc21,-4.48%,–
CCCc1ccc(OCC(=O)N2CCN(C(=O)COc3ccc(CCC)cc3OC)CC2)c(OC)c1,-3.84%,–
CC(C)C[C@H]1C(=O)N2CCC[C@H]2[C@]2(O)O[C@](NC(=O)[C@@H]3C=C4c5cccc6[nH]c(Br)c(c56)C[C@H]4N(C)C3)(C(C)C)C(=O)N12,25.2%,–
CO[C@@]1(NC(=O)CSCC#N)C(=O)N2C(C(=O)O)=C(CSc3nnnn3C)CS[C@@H]21,–,inactive
CC(C)(C)NCC(O)c1cc(O)cc(O)c1 (centres undefined),–,inactive
CCCc1nn(C)c2c(=O)[nH]c(-c3cc(S(=O)(=O)N4CCN(C)CC4)ccc3OCC)nc12,–,inactive
Cc1cccc(C)c1NC(=O)c1cc(S(N)(=O)=O)c(Cl)cc1O,10.6%,–
CC1(C)OC(=O)NC1=O,2.84%,–
CCCCCCOc1ccccc1C(N)=O,1.42%,–
O=C(CCCl)NCCc1ccccc1,9.02%,–
COCCc1ccccn1,19.1%,–
CC12CCC(CC1)C(C)(C)O2,9.33%,–
O=C(O)c1cc(=O)c2c(OCC(O)COc3cccc4oc(C(=O)O)cc(=O)c34)cccc2o1,–,inactive
CC(=O)c1ccc(O)c(C(N)=O)c1,-1.38%,–
N#CC1(c2ccc(F)cc2)CCC(=O)CC1,0.298%,–

Structure (SMILES),"activity change, negative = inhibition",Potency
NC(=O)c1ncn([C@@H]2O[C@H](CO)[C@@H](O)[C@H]2O)c1O,–,inactive
C[N+]1(C)CCCC(OC(=O)C(O)(c2ccccc2)c2ccccc2)C1 (centres undefined),9.14%,–
CN1N=C(C(N)=O)CCC1=O,63.2%,–
OC1(c2ccc(Cl)cc2)CCNCC1,4.14%,–
Cc1cc(=O)c2c(O)c3c(O)cc(=O)c4c3c3c(cc(O)c1c23)C(C)(C)C=4O,–,inactive
CNCc1ccccc1,-3.12%,–
C=CCN1C[C@H](C(=O)N(CCCN(C)C)C(=O)NCC)C[C@@H]2c3cccc4[nH]cc(c34)C[C@H]21,9.71%,–
N=C(N)N1CCc2ccccc2C1,-2.35% [at 5.82 µM],–
CC(C)=CCC1C(=O)N(c2ccccc2)N(c2ccccc2)C1=O,-34.6%,–
C/C(=N\O)[C@@H](C)NCC(C)(C)CN[C@H](C)/C(C)=N/O,-3.79%,–
CC(CSC(=O)c1ccccc1)C(=O)N1C[C@@H](Sc2ccccc2)C[C@H]1C(=O)O (some centres undefined),10.6% [at 24.7 µM],–
Cc1nnc(NS(=O)(=O)c2ccc(N)cc2)s1,–,inactive
O=S(=O)(O)CCS,–,inactive
Cc1cc2cc3c(C)cc(=O)oc3c(C)c2o1,10.9%,–
CCOC(=O)c1ccc(N)cc1,-24%,–
O=c1cc(O)c(Cl)c[nH]1,–,inactive
CC1(C)O[C@@H]2C[C@H]3[C@@H]4CCC5=CC(=O)C=C[C@]5(C)[C@@]4(F)[C@@H](O)C[C@]3(C)[C@]2(C(=O)CO)O1,8.17%,–
CC(N)CCCC(C)(C)O (centres undefined),-2.34%,–
O=S(=O)(O)c1cc(I)c(O)c2ncccc12,7.15%,–
